{"source": "PubChem BioAssay AID602450", "about": "(National Center for Advancing Translational Sciences (NCATS), 2012)", "note": "The source made the active and inactive calls. Calls follow the shape of the full dose curve."}
{"test": "qHTS Assay for Inhibitors of Influenza NS1 Protein Function: Viral Replication TCID50 SAR for Probe", "settings": "Influenza virus replication in cells, TCID50 titer reduction", "excerpt": "Influenza is a world-wide public health problem and emerging forms of the virus have the potential to cause a pandemic of equal or greater magnitude to the outbreaks recorded in 1918, 1957 or 1968. Vaccine development is proceeding and there also exist two classes of anti-influenza compounds. However these therapeutic modalities are neither fully effective nor widely enough available to fulfill global needs. In addition their potential usefulness against newly emergent strains is not known. Efforts are needed to develop novel agents against influenza virus, including broad-spectrum agents. Identification of small molecules that inhibit NS1 function either directly or by interfering with specific cellular pathways may be a key to increasing our defense against the virus.\nWe have miniaturized and optimized a cell based assay in which NS1 from influenza A is expressed in the budding yeast S. cerevisiae. NS1 is a multi-functional protein that counters the host innate immune response and facilitates viral versus cellular gene expression. Expression of NS1 causes a pronounced slow growth phenotype in yeast due to its intrinsic molecular activities. Small molecules that suppress the slow growth phenotype can be identified by a straightforward growth recovery assay using optical density (OD) as the measurement. The same yeast strain not expressing NS1 was used as positive control in the yeast growth recovery assay.\nHits resulting from this primary screen and other follow-up screens, were tested in two concentrations in this viral replication assay.\nNIH Chemical Genomics Center [NCGC]\nNIH Molecular Libraries Probe Centers Network [MLPCN]\nAssay Submitter (PI): Daniel Engel, University of Virgina\nCell monolayers were infected at an m.o.i. of 0.1 for 48 h in the presence or absence of the compound, which was added at the beginning of infection. Virus titres were determined by TCID50 analysis (Reed, L. J. & Muench, H. (1938). A simple method of estimating fifty per cent endpoints. Am J Epidemiol 27, 493-497)."}
{"smiles": "Cc1nn(-c2ccc(Cl)cc2)c2nc(N)c(C#N)c(-c3ccc(O)c(O)c3)c12", "Potency": "279 nM (active)"}
{"smiles": "COc1cc(-c2ccnc3c2c(C)nn3-c2ccc(C(F)(F)F)cc2)ccc1O", "Potency": "155 nM (active)"}
{"smiles": "COc1cc(-c2c(C#N)c(N)nc3c2c(C)nn3-c2ccc(F)cc2)ccc1O", "Potency": "101 nM (active)"}
{"smiles": "Cc1ccc(-n2nc(C)c3c(-c4ccc(O)c(O)c4)c(C#N)c(N)nc32)cc1C", "Potency": "234 nM (active)"}
{"smiles": "COc1cc(-c2ccnc3c2c(C)nn3-c2cccc(C(F)(F)F)c2)ccc1O", "Potency": "82.7 nM (active)"}
